First the molecules themselves.
B1: ENSMUSG00000043670.167|Diras1 (ssRNA)
RNA: GGGAGUUCUACAGUCCGACGAUCGCUUCGAUAUCCGCAUGCUAGGUUUGGGGUGCUGAGGGUGGGGUGCCCAGCUGAGAGUCUAUCAGCAAAGUCCCUGUGUGCGGUGAUAGGACUAGUGGCUGCUGCCCUAGGGCUCUGACAGAAUCUGAGCCUCUUUGCUGGUCAUGUGUACUCUGGAGACUGUCCCCCAUGUCUGCCCUGAGUUACGGAGCCCCUGUGGUAUCUGCGAGACUGUCCAGGAGACUUGAGUGGCUCCUGGGCCUGUGUCCCACCCAGAUGAGGGUGACUUAGAAUUCUGUGUCUCUUGCGGUCGCACUAGUGUGGAAUUCUCGGGUGUCAAGG
B2: ENSMUSG00000042529.74|Kcnj12 (ssRNA)
RNA: GGGAGUUCUACAGUCCGACGAUCGCUUCGAUAUCCGCAUGCUAACUUGGGCAAGACUGUUUACAAACAAAAACAAACAAACAAACAAUCAAAAAAAAAACCCACCCCACAAAACACAAGAAAACAUUAACAGGUGGUUCAAUUUUUAAAAUUCCUGGUGUGGGGACAGUUGGAAUUCUACUCAGCGCUGCCAGGCAAGCAGCUGGACGGAGAACCCUGAGGGUUCUCAGAGGUCUGUUUUCUCCCUCACGUGGGCCAGGGCCUUAAGCGAGUUGUCAUGCUUAAGGAUGAAUCAGGCUGCUUGCUCUUGCGGUCGCACUAGUGUGGAAUUCUCGGGUGUCAAGG
B3: ENSMUSG00000032194.238|Kank2 (ssRNA)
RNA: GGGAGUUCUACAGUCCGACGAUCGCUUCGAUAUCCGCAUGCUAAAACCUCAGCAGGGCAGCAUUGAGACUCAUGGACUAAAGGAAAGUGUUCACUCUUCUAGACAAGUGGGUCUCUUGGUUUGAUGGAGUCUUACUCCGCUUGAGUUUUGUAGAAGGGGUUUGUCUAAGGCAUAGAGGCUUGGUUGGCAUAAGAAAAUAAGAUGGACAGAUGGAUGGGUGGAUGGAUGGAUGGCUGAUUGAGUGGGUGGGUGGGUGGAUGGAUGCAUAAAUGAAUAGAUGGAUGGAUGAAUGAACAGAUAGAUCUCUUGCGGUCGCACUAGUGUGGAAUUCUCGGGUGUCAAGG
B4: ENSMUSG00000028439.2|Fam219a|50:54;256:260 (ssRNA)
RNA: GGGAGUUCUACAGUCCGACGAUCGCUUCGAUAUCCGCAUGCUAGACGAGGACCUAGAUCUCAUCCCCCCCAAGUCUGUGAACCCCACCUGCAACACAUGUCAGGCCACUUCCUCCACCGCCUGCCACAUUCAGUAGUGGGCGGGGUCGCCGCGGUGCACGGGGCGCUGACCUGGGCCCGGUGGGAUGCAGCAGGAGAGACCCCUACCCUGCUGGUCCACUGGUCCCCAGCCCCGCGCCUCUUAGAGCCGCCAACCUCGUAACAGUCAUUGCUUCCUCCUAUGGUAGGACGUGUACCUCACACACUCUUGCGGUCGCACUAGUGUGGAAUUCUCGGGUGUCAAGG
B5: ENSMUSG00000058297.541|Spock2|207:211 (ssRNA)
RNA: GGGAGUUCUACAGUCCGACGAUCGCUUCGAUAUCCGCAUGCUAUUUUGAUAUCGGCUCCCCAAAGCCCAAGCCCACAGCCCUAGGAGAGAACCAGGGGCCCAUCUUUGACACCUGGGCCAUCACGAGCCCUCCCGCCUGCAGUUGUCCUAGGGAAAGACCUGGGGGUGCAAAAGGAGAUUCAAGACAUCCGUACCAAGUCAGGCAGAGCUACCCGCUUCUCAGCCCGUGUCCCACUUAAAACCGUCCGAACACAAAUCACUGAGCUUAGAGUUAAACAUUGUGGUCAAGUGCUUGGGUUCCGUCUCUUGCGGUCGCACUAGUGUGGAAUUCUCGGGUGUCAAGG
B6: ENSMUSG00000058297.519|Spock2 (ssRNA)
RNA: GGGAGUUCUACAGUCCGACGAUCGCUUCGAUAUCCGCAUGCUACACAGGAGUCGUGACCACGUGUGAUGGGUGGGCACAGGUCUGCCUUGCUCCAGCCCCCUCCCUUGGUUUCUGUUGGUACCCAUUUGGCUUUUAUCUGCUUUCUGCUUCACCACUAAGUGCGUAGGUGGGGUCUUUUGAUAUCGGCUCCCCAAAGCCCAAGCCCACAGCCCUAGGAGAGAACCAGGGGCCCAUCUUUGACACCUGGGCCAUCACGAGCCCUCCCGCCUGCAGUUGUCCUAGGGAAAGACCUGGGGGUGCAACUCUUGCGGUCGCACUAGUGUGGAAUUCUCGGGUGUCAAGG
B7: ENSMUSG00000061578.447|Ksr2 (ssRNA)
RNA: GGGAGUUCUACAGUCCGACGAUCGCUUCGAUAUCCGCAUGCUAUUUCAGAGGGGAUAGUUCCUUCUAACCUUGUACUGGGACAUCAUCUAUGUCCCCAUCCCCAGAGCUGAAUUAGAGACACCAAGUAGCCUCUUGGGUUGUUUUGUGGGGUGUUCCCCUUGCUGGUCAAAGGAGUGGAAAGCCACCUUGCUGUAAAUGCUCUUGUUUUCUGUAGCAAUCUUGAACUCUUUUUUUUUUUUGUUCGUUUGUUUGUUUGUUUGUUUGUUUGUUUUUUCAAGACAGGGUUUUUCUGUAUAGCCCUGCUCUUGCGGUCGCACUAGUGUGGAAUUCUCGGGUGUCAAGG
B8: ENSMUSG00000031028.308|Tub (ssRNA)
RNA: GGGAGUUCUACAGUCCGACGAUCGCUUCGAUAUCCGCAUGCUAGAACCCUCAGCGAGGUAGCCUUUGUUUACAGUCUAGUUUCUAGAGGGCAGUAGGACUUCCAUGCUGGGGCUGGCCUAUCUCCUGAUGAAAGAUUACAGUGCCAUCUCCUUCCCAUAGUUCUGUGUCUGCCCUCCCUCCCUGACUUUAUAGGGAGAAAUCUCCUGACAUUAGAGGUGAUAGAAACCAGAGCUUUAGUCUAGUCAGGCUGUUUCUCUGGGUUGACAAGUUUAAGGUUGAACAGGCUGAUUUCUGGAAUCUCACUCUUGCGGUCGCACUAGUGUGGAAUUCUCGGGUGUCAAGG
B9: ENSMUSG00000029028.135|Lrrc47 (ssRNA)
RNA: GGGAGUUCUACAGUCCGACGAUCGCUUCGAUAUCCGCAUGCUAAGGCAUUCUAUUGAACAGUAUUUAUUUUUCUACAACAUGUUAAUAGAAUUUUUUUUUAAAUCAGCUGUGCAUAGACAGUUGAGAACAUCAUGUUGUGAGUGUAAUCUUCUUAGAGCUUGUUUCCAGGCACCGUGCUGCCGCCAUGCUCCCAGGGCAGCAUCUGCCUUCCACGGCUGUGCUUGGAACUGUAGUGCUGGUCGUUGUUGGCACAUCUGCGCCUUGGCCAAGGAAGUUAUCUAUGUCCGUGUAGUCCUUUGUAGCUCUUGCGGUCGCACUAGUGUGGAAUUCUCGGGUGUCAAGG
B10: ENSMUSG00000031028.662|Tub (ssRNA)
RNA: GGGAGUUCUACAGUCCGACGAUCGCUUCGAUAUCCGCAUGCUACUGGACCCCAUACUGGUGACCAGCUUGGUGAGGACAGGCAAAAUUUCUCUAGCUGAGAGCACACUUAGCCAGUUUUCACGCCUAGAACAUAUAUGUCGAUUUGCACAUGAUUGUCUUUUCCUAUUUUGGAGUGGUCAGACAUUUUAUUUUUGUUCAAAAUUAUCUGGAGUUUUAGACAAACUUGCAAAACUGUGCUUUUAUUAAGUGACUUUUUGAAUAAACUUUUUGGUAUUCUGAAGCAAAUGUAUUUAUUUAUUGGUCUCUUGCGGUCGCACUAGUGUGGAAUUCUCGGGUGUCAAGG
B11: ENSMUSG00000028439.182|Fam219a (ssRNA)
RNA: GGGAGUUCUACAGUCCGACGAUCGCUUCGAUAUCCGCAUGCUAUGUGUGUGUGCGUGUGCGUGUGUGUAUGUGUGUGCGUGUGUGUGUGUGUGUGUUGUACCCGAGUGUGUGUUGAGCCUAUCUGUCCAGGGAACCAGAUUGGUGUCCGAGAUGAGGAAAUGGCUGUGGCCUGGGAAAUCAGUGAGAGGCCGCUUGGGAAUGAGAAUGCAGUGGACUGAAAGCACAGCCUGGCCAUCUGGAACCUGGGUUCUGGUCCCAGCCUCGGCAUUCUCCCUGAGCUCCUAAGCAAUUCCCAGGCUUCUCUCUUGCGGUCGCACUAGUGUGGAAUUCUCGGGUGUCAAGG
B12: ENSMUSG00000028439.183|Fam219a (ssRNA)
RNA: GGGAGUUCUACAGUCCGACGAUCGCUUCGAUAUCCGCAUGCUAUGUGCGUGUGCGUGUGUGUAUGUGUGUGCGUGUGUGUGUGUGUGUGUUGUACCCGAGUGUGUGUUGAGCCUAUCUGUCCAGGGAACCAGAUUGGUGUCCGAGAUGAGGAAAUGGCUGUGGCCUGGGAAAUCAGUGAGAGGCCGCUUGGGAAUGAGAAUGCAGUGGACUGAAAGCACAGCCUGGCCAUCUGGAACCUGGGUUCUGGUCCCAGCCUCGGCAUUCUCCCUGAGCUCCUAAGCAAUUCCCAGGCUUCUCUAGGGCUCUUGCGGUCGCACUAGUGUGGAAUUCUCGGGUGUCAAGG
B13: ENSMUSG00000028439.181|Fam219a|7:16;18:22;24:40;42:59;69:76 (ssRNA)
RNA: GGGAGUUCUACAGUCCGACGAUCGCUUCGAUAUCCGCAUGCUAUGUGCCACACACACACCCACACCCACACACAUACACACACCCACACACACACACACACAUGUACCCGACACACACAUGAGCCUAUCUGUCCAGGGAACCAGAUUGGUGUCCGAGAUGAGGAAAUGGCUGUGGCCUGGGAAAUCAGUGAGAGGCCGCUUGGGAAUGAGAAUGCAGUGGACUGAAAGCACAGCCUGGCCAUCUGGAACCUGGGUUCUGGUCCCAGCCUCGGCAUUCUCCCUGAGCUCCUAAGCAAUUCCCAGCUCUUGCGGUCGCACUAGUGUGGAAUUCUCGGGUGUCAAGG
B14: ENSMUSG00000028439.182|Fam219a|1:10;12:16;18:34;36:53;63:70 (ssRNA)
RNA: GGGAGUUCUACAGUCCGACGAUCGCUUCGAUAUCCGCAUGCUAACACACACACCCACACCCACACACAUACACACACCCACACACACACACACACAUGUACCCGACACACACAUGAGCCUAUCUGUCCAGGGAACCAGAUUGGUGUCCGAGAUGAGGAAAUGGCUGUGGCCUGGGAAAUCAGUGAGAGGCCGCUUGGGAAUGAGAAUGCAGUGGACUGAAAGCACAGCCUGGCCAUCUGGAACCUGGGUUCUGGUCCCAGCCUCGGCAUUCUCCCUGAGCUCCUAAGCAAUUCCCAGGCUUCUCUCUUGCGGUCGCACUAGUGUGGAAUUCUCGGGUGUCAAGG
B15: ENSMUSG00000028439.181|Fam219a (ssRNA)
RNA: GGGAGUUCUACAGUCCGACGAUCGCUUCGAUAUCCGCAUGCUAUGUGCCUGUGUGUGUGCGUGUGCGUGUGUGUAUGUGUGUGCGUGUGUGUGUGUGUGUGUUGUACCCGAGUGUGUGUUGAGCCUAUCUGUCCAGGGAACCAGAUUGGUGUCCGAGAUGAGGAAAUGGCUGUGGCCUGGGAAAUCAGUGAGAGGCCGCUUGGGAAUGAGAAUGCAGUGGACUGAAAGCACAGCCUGGCCAUCUGGAACCUGGGUUCUGGUCCCAGCCUCGGCAUUCUCCCUGAGCUCCUAAGCAAUUCCCAGCUCUUGCGGUCGCACUAGUGUGGAAUUCUCGGGUGUCAAGG
B16: ENSMUSG00000028439.183|Fam219a|6:10;12:28;30:47;57:64 (ssRNA)
RNA: GGGAGUUCUACAGUCCGACGAUCGCUUCGAUAUCCGCAUGCUAUGUGCCACACCCACACACAUACACACACCCACACACACACACACACAUGUACCCGACACACACAUGAGCCUAUCUGUCCAGGGAACCAGAUUGGUGUCCGAGAUGAGGAAAUGGCUGUGGCCUGGGAAAUCAGUGAGAGGCCGCUUGGGAAUGAGAAUGCAGUGGACUGAAAGCACAGCCUGGCCAUCUGGAACCUGGGUUCUGGUCCCAGCCUCGGCAUUCUCCCUGAGCUCCUAAGCAAUUCCCAGGCUUCUCUAGGGCUCUUGCGGUCGCACUAGUGUGGAAUUCUCGGGUGUCAAGG

Whole data set: some 9,900 sequences, median “r (bound/input frequency ratio)” near 0.7, cut for the highest 2% near 6.5. The entries come from a sample that favours the highest values as a whole.

The target in the assay is TDP-43 (Homo sapiens, UniProt Q13148 1-414). The experiment in a line: RNA Bind-n-Seq with designed 260-mer pool; 25 mM Tris-HCl, 150 mM KCl, 3 mM MgCl2, BSA (printed 500 mg/mL), 20 units/mL SUPERase IN; pH not stated; 500 nM RNA pool, 1 h, 4 C; TDP-43 5, 50, 500 nM; high values mean tight binding. Particulars: protein: recombinant; tags: SBP (GST cleaved off with PreScission; pGEX-GST-SBP). In a few lines: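 Recombinant SBP-tagged TDP-43 at 5, 50 or 500 nM was captured on streptavidin beads, then incubated 1 h at 4 °C with 500 nM of an in vitro-transcribed 260-nt 3′ UTR oligo pool in 25 mM Tris-HCl, 150 mM KCl, 3 mM MgCl2, BSA and SUPERase IN. Bound RNA was washed, eluted with biotin, reverse transcribed, PCR-amplified and sequenced. Binding is R, each oligo's mapped-read-normalized abundance in the bound sample divided by its abundance in input. Duplicates used two independent protein batches.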
TDP-43, sequence (Q13148 whole entry): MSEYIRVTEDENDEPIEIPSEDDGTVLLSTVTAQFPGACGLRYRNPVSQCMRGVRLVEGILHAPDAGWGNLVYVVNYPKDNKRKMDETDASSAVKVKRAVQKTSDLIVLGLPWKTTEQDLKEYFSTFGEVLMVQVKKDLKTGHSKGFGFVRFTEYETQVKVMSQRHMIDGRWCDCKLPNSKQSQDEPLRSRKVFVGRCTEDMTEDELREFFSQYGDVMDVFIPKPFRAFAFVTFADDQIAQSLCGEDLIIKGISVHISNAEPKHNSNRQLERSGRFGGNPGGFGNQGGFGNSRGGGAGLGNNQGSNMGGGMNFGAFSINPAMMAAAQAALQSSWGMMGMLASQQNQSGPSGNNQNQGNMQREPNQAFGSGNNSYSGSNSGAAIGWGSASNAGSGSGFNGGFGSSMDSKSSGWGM
As for B1, the binding signal was 1.03 R (bound/input frequency ratio).
For the molecule B2, the binding signal is 1.56 R (bound/input frequency ratio).
Under B3 stands 0.95 R (bound/input frequency ratio); under B4, 0.757 R (bound/input frequency ratio).
To B5 belongs 0.821 R (bound/input frequency ratio).
Turning to B6, the binding signal was 0.833 R (bound/input frequency ratio).
In the case of B7, the binding signal was 2.55 R (bound/input frequency ratio).
Take B8: the binding signal is 0.194 R (bound/input frequency ratio).
Under B9 stands 0.359 R (bound/input frequency ratio); under B10, 0.163 R (bound/input frequency ratio); under B11, 6.82 R (bound/input frequency ratio).
To B12 belongs 5.72 R (bound/input frequency ratio); to B13, 3.16 R (bound/input frequency ratio); to B14, 3.29 R (bound/input frequency ratio).
Under B15 stands 6.58 R (bound/input frequency ratio); under B16, 2.29 R (bound/input frequency ratio).

The record behind these values is publication PMC12864922, “TDP-43 directly inhibits mRNA accumulation in neurites through modulation of mRNA stability”.
